Data as given in PubChem BioAssay (NCI).
Compounds without any hit were thinned out: in the full panel of roughly 79,000, 15% have a hit. Active and inactive are the calls of the source. Rule as the data show it: active = growth inhibition above about 70%; inactive = the rest.

Tests used:
[1] = NCI Yeast Anticancer Drug Screen. Data for the rad50 strain (AID 155);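 also: 0% = growth of vehicle-only cultures of the same strain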; details: S. cerevisiae rad50 strain growth inhibition, stronger effect = higher value
In short: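 Compounds were tested on a yeast strain with an engineered DNA damage repair alteration; the reported value is growth inhibition normalised to vehicle treatment.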

[2] = NCI Yeast Anticancer Drug Screen. Data for the mec2-1 strain (AID 157); details: S. cerevisiae mec2-1 strain, stronger effect = higher value
In short: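 Strain: mec2-1 (DNA repair/cell cycle alteration). Compound exposure, then growth measured; inhibition expressed relative to vehicle.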

[3] = NCI Yeast Anticancer Drug Screen. Data for the sgs1 mgt1 strain (AID 161);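 also: 0% = growth of cultures given vehicle only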; details: S. cerevisiae sgs1 mgt1 strain, stronger effect = higher value
In short: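 Read-out: growth inhibition vs vehicle controls. Cells: mutant yeast strain deficient in DNA damage repair.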

[4] = NCI Yeast Anticancer Drug Screen. Data for the cln2 rad14 strain (AID 165);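 also: 0% = growth equal to vehicle treated cultures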; details: S. cerevisiae cln2 rad14 strain, stronger effect = higher value
In short: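 Compounds are applied to the cln2 rad14 yeast strain, and growth is then compared with that of vehicle-treated cultures to give inhibition.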

[5] = NCI Yeast Anticancer Drug Screen. Data for the bub3 strain (AID 167); details: S. cerevisiae bub3 mutant strain, stronger effect = higher value
In short: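 Growth of a checkpoint-deficient yeast mutant is measured after compound exposure. Values represent inhibition relative to vehicle.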

[6] = NCI Yeast Anticancer Drug Screen. Data for the mlh1 rad18 strain (AID 175); details: S. cerevisiae mlh1 rad18 strain growth inhibition, stronger effect = higher value
In short: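 Read-out is yeast growth inhibition, calculated against vehicle-only controls. The compound was applied to a strain engineered with DNA damage repair alterations.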

[7] = at 5.0 µM (retest, dose inferred, filed as 0.5)
[8] = at 50.0 µM (retest, dose inferred, filed as 5.0)

Measured: growth inhibition

C=C1C(=O)OC2CC1C(OC(=O)/C=C/c1ccccc1)C/C(C)=C/CC/C(C)=C/CCC2(C)O (configuration not stated)
inactive: [1]; [7] 50% | [2]; [7] 54% | [3]; [7] 60%
active: [1]; [8] 93% | [1]; at 50.0 µM 82.8% | [2]; [8] 96% | [2]; at 50.0 µM 81.7% | [3]; [8] 95% | [3]; at 50.0 µM 84.8% | [4]; [7] 84% | [4]; [8] 95% | [4]; at 50.0 µM 83% | [5]; [7] 88% | [5]; [8] 95% | [5]; at 50.0 µM 80% | [6]; [7] 77% | [6]; [8] 94% | [6]; at 50.0 µM 75.9%

CCC[CH2][Sn]1([CH2]CCC)[O]C2C(CO)OC(n3ccc(N)nc3=O)C2[O]1 (configuration not stated)
active: [1]; [8] 97% | [1]; at 50.0 µM 86.8% | [2]; [8] 98% | [2]; at 50.0 µM 89.7% | [3]; [7] 83% | [3]; [8] 99% | [3]; at 50.0 µM 88.5% | [4]; [7] 71% | [4]; [8] 99% | [4]; at 50.0 µM 83.6% | [5]; [7] 89% | [5]; [8] 99% | [5]; at 50.0 µM 87.3% | [6]; [8] 96% | [6]; at 50.0 µM 84.2%
inactive: [1]; [7] 46% | [2]; [7] 48% | [6]; [7] 26%

N=C1C(=N)c2ccccc2-c2ccccc21
active: [1]; [8] 99% | [1]; at 50.0 µM 88.8% | [2]; [8] 100% | [2]; at 50.0 µM 91.2% | [3]; at 50.0 µM 91.9% | [4]; [8] 87% | [4]; at 50.0 µM 91.7% | [5]; [8] 99% | [5]; at 50.0 µM 89.6% | [6]; [8] 99% | [6]; at 50.0 µM 89.2%
inactive: [1]; [7] 9% | [2]; [7] 25% | [3]; [7] 17% | [3]; [8] 38% | [4]; [7] 18% | [5]; [7] 11% | [6]; [7] 19%

CCCCCCCCCCCC1N=C(N)N=C(N)N1c1cccc(Br)c1 (configuration not stated)
active: [1]; [7] 99% | [1]; [8] 97% | [1]; at 50.0 µM 97.5% | [2]; [7] 100% | [2]; [8] 97% | [2]; at 50.0 µM 97.7% | [3]; [7] 98% | [3]; [8] 98% | [3]; at 50.0 µM 99.2% | [4]; [7] 99% | [4]; [8] 96% | [4]; at 50.0 µM 96.2% | [5]; [7] 99% | [5]; [8] 98% | [5]; at 50.0 µM 97% | [6]; [7] 99% | [6]; [8] 97% | [6]; at 50.0 µM 98.3%

CN(C)c1ccc(/C=C/c2cc[n+](C)c(/C=C/c3ccc(N(C)C)cc3)c2)cc1
active: [1]; [7] 98% | [1]; [8] 96% | [1]; at 50.0 µM 91% | [2]; [7] 100% | [2]; [8] 95% | [2]; at 50.0 µM 93.3% | [3]; [7] 98% | [3]; [8] 93% | [3]; at 50.0 µM 93.2% | [4]; [7] 99% | [4]; [8] 97% | [4]; at 50.0 µM 92.8% | [5]; [7] 96% | [5]; [8] 95% | [5]; at 50.0 µM 91.8% | [6]; [7] 100% | [6]; [8] 96% | [6]; at 50.0 µM 91%

NC(=S)N/N=C\c1nccc2c(C(F)(F)F)cccc12
active: [1]; [8] 96% | [1]; at 50.0 µM 89% | [2]; [8] 96% | [2]; at 50.0 µM 91.4% | [3]; [8] 96% | [3]; at 50.0 µM 90.5% | [4]; [8] 94% | [4]; at 50.0 µM 88.2% | [5]; [8] 95% | [5]; at 50.0 µM 89.7% | [6]; [8] 95% | [6]; at 50.0 µM 89.2%
inactive: [1]; [7] -4% | [2]; [7] 2% | [3]; [7] 6% | [4]; [7] -10% | [5]; [7] -5% | [6]; [7] 7%

CCCCCCCCCCCCCCCCCC[S+](C)CC (configuration not stated)
active: [1]; [7] 97% | [1]; [8] 94% | [1]; at 50.0 µM 90.2% | [2]; [7] 99% | [2]; [8] 98% | [2]; at 50.0 µM 92.9% | [3]; [7] 99% | [3]; [8] 99% | [3]; at 50.0 µM 92.9% | [4]; [7] 98% | [4]; [8] 98% | [4]; at 50.0 µM 91.6% | [5]; [7] 99% | [5]; [8] 98% | [5]; at 50.0 µM 91.5% | [6]; [7] 98% | [6]; [8] 97% | [6]; at 50.0 µM 90.3%

CCOC(=O)NC(/C=C/c1ccccc1)NC(=O)OCC
inactive: [1]; [7] -2% | [1]; [8] -27% | [1]; at 50.0 µM 61.8% | [2]; [7] -1% | [2]; [8] -31% | [2]; at 50.0 µM 29.6% | [3]; [7] -4% | [3]; [8] -29% | [3]; at 50.0 µM 30.1% | [4]; [7] 5% | [4]; [8] -33% | [4]; at 50.0 µM 29.9% | [5]; [7] 2% | [5]; [8] -20% | [5]; at 50.0 µM 11.8% | [6]; [7] 1% | [6]; [8] -26%
active: [6]; at 50.0 µM 83.6%

c1ccc(-c2cccc(-c3ccccn3)n2)nc1
active: [1]; [7] 93% | [1]; [8] 99% | [1]; at 50.0 µM 99.4% | [2]; [7] 74% | [2]; [8] 99% | [2]; at 50.0 µM 99.7% | [3]; [7] 91% | [3]; [8] 99% | [3]; at 50.0 µM 99.5% | [4]; [7] 81% | [4]; [8] 99% | [4]; at 50.0 µM 99.1% | [5]; [7] 96% | [5]; [8] 99% | [5]; at 50.0 µM 99.2% | [6]; [7] 83% | [6]; [8] 99% | [6]; at 50.0 µM 99.5%
